Results as given in PubChem BioAssay (EPA / NIEHS).
Records with an inconclusive call do not appear. Activity calls are given as the source filed them. The calls were made as follows: active = hit-call score of the fitted dose curve at least 0.9, where 1 is the maximum; inconclusive = response in the unintended direction; inactive = score below 0.9.

Target: Cellular tumor antigen p53 (Homo sapiens) (UniProt P04637)
Assay: TOX21_p53_BLA_p5_ratio: Tox21 HCT-116 p53 Agonism Beta-lactamase Assay, Ratio, Phase 5 (AID 2283599)
In short: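 HCT-116 p53-bla cells (4000/well) plated 5 h, dosed with compound (217-fold DMSO dilution) for 16 h at 37 C; CCF4-AM substrate 2 h at room temperature. Activity is the 460/530 nm emission ratio (405 nm excitation), fitted in gain-of-signal direction versus DMSO.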

Chain of Cellular tumor antigen p53 (Homo sapiens) (P04637 whole entry, looked up): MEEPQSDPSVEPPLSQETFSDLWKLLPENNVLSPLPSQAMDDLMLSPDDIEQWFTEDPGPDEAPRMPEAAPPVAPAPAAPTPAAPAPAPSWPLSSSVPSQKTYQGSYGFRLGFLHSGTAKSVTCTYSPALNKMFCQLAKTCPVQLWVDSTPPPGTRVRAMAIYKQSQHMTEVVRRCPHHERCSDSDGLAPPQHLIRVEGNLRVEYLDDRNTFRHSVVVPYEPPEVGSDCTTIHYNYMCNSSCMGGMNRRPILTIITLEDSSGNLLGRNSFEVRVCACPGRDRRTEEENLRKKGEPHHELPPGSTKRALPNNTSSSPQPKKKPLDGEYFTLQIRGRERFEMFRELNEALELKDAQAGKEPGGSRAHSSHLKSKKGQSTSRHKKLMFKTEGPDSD

Row | Compound | outcome
1 | NC(=O)OCCCc1ccccc1 | inactive
2 | Cc1cc(OC(=O)N(C)C)nn1C(=O)N(C)C | inactive
3 | CCCCCCCCCC(=O)O[C@H]1CC[C@H]2[C@@H]3CCC4=CC(=O)CC[C@]4(C)[C@H]3CC[C@]12C | inactive
4 | O=P(Cl)(Cl)Cl | inactive
5 | CN[C@@H](C)[C@H](O)c1ccccc1 | inactive
6 | COc1ccc2[nH]cc(CCN(C(C)C)C(C)C)c2c1 | inactive
7 | CCCCc1c(C)nc(NCC)nc1OS(=O)(=O)N(C)C | inactive
8 | ClC(Cl)C(Cl)Cl | inactive

System: not listed separately
Assay: TOX21_p53_BLA_p5_viability: Viability Assessment in the Tox21 HCT-116 p53 Agonism Beta-lactamase Assay, Phase 5 (AID 2283600)
In short: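 After the 460/530 nm beta-lactamase measurement, the wells received an ATP-detection luciferase reagent; signal was read 30 min later at RT. Compound treatment lasted 16 h on cells pre-incubated 5 h post-seeding.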

Row | Compound | outcome
9 | NC(=O)OCCCc1ccccc1 | inactive
10 | CCCN1CCC[C@@H]2Cc3[nH]ncc3C[C@H]21 | inactive
11 | NC(=O)c1cc([N+](=O)[O-])cc([N+](=O)[O-])c1 | inactive
12 | Cc1cc(OC(=O)N(C)C)nn1C(=O)N(C)C | inactive
13 | O=C1Nc2ccc(Cl)cc2C(c2ccccc2Cl)=NC1O (stereo not given) | inactive
14 | O=C1OC(c2ccc(O)c(S(=O)(=O)O)c2)(c2ccc(O)c(S(=O)(=O)O)c2)c2c(Br)c(Br)c(Br)c(Br)c21 | inactive
15 | CN(CCO)CCO | inactive
16 | O=P(Cl)(Cl)Cl | inactive
17 | CN[C@@H](C)[C@H](O)c1ccccc1 | inactive

Target: Cellular tumor antigen p53 (Homo sapiens) (UniProt P04637)
Assay: TOX21_p53_BLA_p4_ratio: Tox21 HCT-116 p53 Agonism Beta-lactamase Assay, Ratio, Phase 4 (AID 2283601)
In short: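 HCT-116 p53 beta-lactamase reporter cells (4000/well) preincubated 5 h, then compound (217-fold dilution of DMSO stock) for 16 h at 37C. CCF4-AM substrate added 2 h at room temperature; 460/530 nm emission ratio fitted upward versus DMSO.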

Row | Compound | outcome
18 | NC(=O)OCCCc1ccccc1 | inactive
19 | C[C@]12CC[C@H]3[C@@H](CCC4=CC(=O)CC[C@@]43C)[C@@H]1CC[C@@H]2O | inactive
20 | CCCN1CCC[C@@H]2Cc3[nH]ncc3C[C@H]21 | inactive
21 | Cc1cc(OC(=O)N(C)C)nn1C(=O)N(C)C | inactive
22 | O=C1Nc2ccc(Cl)cc2C(c2ccccc2Cl)=NC1O (stereo not given) | inactive
23 | O=C1OC(c2ccc(O)c(S(=O)(=O)O)c2)(c2ccc(O)c(S(=O)(=O)O)c2)c2c(Br)c(Br)c(Br)c(Br)c21 | inactive
24 | CCN(CC)CCc1c[nH]c2ccccc12 | inactive
25 | O=C1CC[C@@]2(O)[C@H]3Cc4ccc(O)c5c4[C@@]2(CCN3CC2CC2)[C@H]1O5 | inactive
26 | CN(CCO)CCO | inactive
27 | CCCCCCCCCC(=O)O[C@H]1CC[C@H]2[C@@H]3CCC4=CC(=O)CC[C@]4(C)[C@H]3CC[C@]12C | inactive
28 | CN=C=O | inactive
29 | O=P(Cl)(Cl)Cl | inactive
30 | CN[C@@H](C)[C@H](O)c1ccccc1 | inactive
31 | COc1ccc2[nH]cc(CCN(C(C)C)C(C)C)c2c1 | inactive
32 | O=C(O)CCCCCCNC1c2ccccc2CCc2ccccc21 | inactive
33 | ClC(Cl)C(Cl)Cl | inactive

Target: PGR (gene 5241) (UniProt P06401)
Sequence (P06401 whole entry, looked up): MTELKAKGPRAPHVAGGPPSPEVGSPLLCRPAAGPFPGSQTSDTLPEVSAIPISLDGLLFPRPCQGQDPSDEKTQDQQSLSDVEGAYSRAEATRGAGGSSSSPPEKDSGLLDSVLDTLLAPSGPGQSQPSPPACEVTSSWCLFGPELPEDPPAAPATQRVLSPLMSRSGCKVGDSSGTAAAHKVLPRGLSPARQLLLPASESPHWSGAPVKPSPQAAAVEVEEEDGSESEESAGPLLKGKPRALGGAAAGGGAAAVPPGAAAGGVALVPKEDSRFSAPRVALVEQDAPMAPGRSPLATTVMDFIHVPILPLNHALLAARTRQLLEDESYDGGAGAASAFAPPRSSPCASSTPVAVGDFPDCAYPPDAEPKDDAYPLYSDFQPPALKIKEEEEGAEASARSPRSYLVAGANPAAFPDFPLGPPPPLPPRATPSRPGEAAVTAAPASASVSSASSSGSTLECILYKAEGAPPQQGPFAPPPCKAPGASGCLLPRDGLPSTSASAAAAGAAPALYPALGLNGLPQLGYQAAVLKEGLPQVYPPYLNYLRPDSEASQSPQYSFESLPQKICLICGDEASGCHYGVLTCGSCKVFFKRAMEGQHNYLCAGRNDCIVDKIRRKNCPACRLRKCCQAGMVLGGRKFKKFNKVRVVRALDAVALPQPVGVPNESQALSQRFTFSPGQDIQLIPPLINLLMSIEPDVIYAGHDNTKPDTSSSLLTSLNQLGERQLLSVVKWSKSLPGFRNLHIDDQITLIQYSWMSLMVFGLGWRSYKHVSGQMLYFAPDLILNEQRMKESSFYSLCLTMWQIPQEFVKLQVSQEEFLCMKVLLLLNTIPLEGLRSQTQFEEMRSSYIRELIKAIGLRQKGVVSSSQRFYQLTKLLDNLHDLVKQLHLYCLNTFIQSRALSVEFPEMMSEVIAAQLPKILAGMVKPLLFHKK
Assay: TOX21_PR_BLA_Followup_Agonist_ratio: Tox21 HEK293 Progesterone Receptor (PR) Agonism Beta-lactamase Follow-Up Assay, Ratio (AID 2283933)
In short: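 PR-UAS-bla HEK293T cells (GAL4-UAS beta-lactamase reporter) in medium with 2% charcoal-stripped FBS received compounds after 6 hr at 37C, then incubated 16 hr. LiveBLAzer FRET substrate added, 2 hr room temperature; cleaved/uncleaved (ch2/ch1) ratio fitted upward versus DMSO.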

Row | Compound | AC50 | outcome
34 | CCC(=O)O[C@@H]1C=C2CCC3C(CCC4(C)C3CC[C@@H]4OC(=O)CC)C2CC1 (stereo not given in full) | 4.48 µM (active) | –
35 | O=C(CBr)Nc1ccc(Cl)cc1C(=O)c1ccccc1F | – | inactive
36 | Nc1ccc(Cl)cc1C(=O)c1ccccc1F | – | inactive
37 | C[C@]12Cc3cn[nH]c3C[C@@H]1CC[C@@H]1[C@@H]2CC[C@@]2(C)[C@H]1CC[C@]2(C)O | 6.44 µM (active) | –
38 | C[C@]12CC[C@H]3[C@@H](CCC4=CC(=O)CC[C@@H]43)[C@@H]1CC[C@@H]2OC(=O)CCc1ccco1 | 2.16 µM (active) | –
39 | C[C@]12CC[C@H]3[C@@H](CCC4=CC(=O)CC[C@@H]43)[C@@H]1CC[C@@H]2OC(=O)CCC1CCCCC1 | 2.39 µM (active) | –

Target: PGR (gene 5241) (UniProt P06401)
Assay: TOX21_PR_BLA_Followup_Antagonist_ratio: Tox21 HEK293 Progesterone Receptor (PR) Antagonism Beta-lactamase Follow-Up Assay, Ratio (AID 2283934)
In short: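 PR-UAS-bla HEK293T cells in medium with 2% charcoal-stripped FBS were treated with compounds plus 1 nM (final) promegestone (R5020) for 16 hr at 37C. LiveBLAzer B/G FRET substrate was then added for 2 h at room temperature; signal is cleaved/uncleaved substrate ratio versus DMSO.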

Row | Compound | outcome | AC50
40 | CCC(=O)O[C@@H]1C=C2CCC3C(CCC4(C)C3CC[C@@H]4OC(=O)CC)C2CC1 (stereo not given in full) | inactive | –
41 | O=C(CBr)Nc1ccc(Cl)cc1C(=O)c1ccccc1F | inactive | –
42 | CC1COC2(c3ccccc3Cl)c3cc(Cl)ccc3NC(=O)CN12 (stereo not given) | inactive | –
43 | O=C1CN=C(c2ccccc2)c2cc(Cl)ccc2N1CC1CC1 | – | 23 µM (active)
44 | Nc1ccc(Cl)cc1C(=O)c1ccccc1F | – | 17.3 µM (active)
45 | C[C@]12Cc3cn[nH]c3C[C@@H]1CC[C@@H]1[C@@H]2CC[C@@]2(C)[C@H]1CC[C@]2(C)O | inactive | –
46 | C[C@]12CC[C@H]3[C@@H](CCC4=CC(=O)CC[C@@H]43)[C@@H]1CC[C@@H]2OC(=O)CCc1ccco1 | inactive | –
47 | C[C@]12CC[C@H]3[C@@H](CCC4=CC(=O)CC[C@@H]43)[C@@H]1CC[C@@H]2OC(=O)CCC1CCCCC1 | inactive | –

System: not listed separately
Assay: TOX21_PR_BLA_Followup_Agonist_viability: Viability Assessment in the Tox21 HEK293 Progesterone Receptor (PR) Agonism Beta-lactamase Follow-Up Assay (AID 2283935);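 also: signal loss means lower viability so actives are cytotoxic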
In short: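 PR-UAS-bla HEK293T cells in 2% charcoal-stripped FBS medium, compound added after 6 hr plating, 16 hr at 37C/5% CO2. After bla FRET read, CellTiter-Glo added; luminescence read after 30 min at room temperature; signal loss marks cytotoxicity.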

Row | Compound | outcome
48 | CCC(=O)O[C@@H]1C=C2CCC3C(CCC4(C)C3CC[C@@H]4OC(=O)CC)C2CC1 (stereo not given in full) | inactive
49 | O=C(CBr)Nc1ccc(Cl)cc1C(=O)c1ccccc1F | inactive
50 | CC1COC2(c3ccccc3Cl)c3cc(Cl)ccc3NC(=O)CN12 (stereo not given) | inactive
51 | O=C1CN=C(c2ccccc2)c2cc(Cl)ccc2N1CC1CC1 | inactive
52 | Nc1ccc(Cl)cc1C(=O)c1ccccc1F | inactive
53 | C[C@]12Cc3cn[nH]c3C[C@@H]1CC[C@@H]1[C@@H]2CC[C@@]2(C)[C@H]1CC[C@]2(C)O | inactive
54 | C[C@]12CC[C@H]3[C@@H](CCC4=CC(=O)CC[C@@H]43)[C@@H]1CC[C@@H]2OC(=O)CCc1ccco1 | inactive
55 | C[C@]12CC[C@H]3[C@@H](CCC4=CC(=O)CC[C@@H]43)[C@@H]1CC[C@@H]2OC(=O)CCC1CCCCC1 | inactive
